Laboratory results published in PubChem BioAssay AID1159580 (chemical genetic matrix, 2015).
Screen size: about 5,500 compounds; about 2,000 (36%) were called active. Roughly 18% stayed inconclusive and do not appear here. Rule as the data show it: active = normalized growth mostly below about 0.91 (no sharp cut-off); inconclusive = no clear call, values can overlap the other calls; inactive = mostly above about 0.92. This is one part of the list.

Experiment: chemical genetic growth profiling, strain panel (AID 1159580);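 also: tested at 20 µM; growth read once vehicle control cultures reached saturation at 30 °C; 1 = growth at the plate median or of vehicle wells; lower values mean less growth of the strain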
Conditions: growth OD

Measured: normalized growth

COc1cc(OC)c2c(c1Cl)OC1(C2=O)C(O)=CC(=O)CC1C (stereo unspecified)
inactive: S. cerevisiae deletion strains, locus YJR075W, strain HOC1, active compounds read low 1.02 | S. cerevisiae deletion strains, locus YKL009W, strain mrt4, active compounds read low 1.01 | S. cerevisiae deletion strains, locus YKL068W, active compounds read low 0.991 | S. cerevisiae deletion strains, locus YKL085W, strain MDH1 (second series), active compounds read low 1.01 | S. cerevisiae deletion strains, locus YKL085W, strain MDH1, active compounds read low 1.01 | S. cerevisiae deletion strains, locus YKL160W, strain elf1, active compounds read low 1.01 | S. cerevisiae deletion strains, locus YKR001C, strain vps1, active compounds read low 1.03 | S. cerevisiae deletion strains, locus YKR026C, strain gcn3, active compounds read low 1.01 | S. cerevisiae deletion strains, locus YKR091W, strain srl3, active compounds read low 1.01 | S. cerevisiae deletion strains, locus YLL001W, strain dnm1, active compounds read low 1 | S. cerevisiae deletion strains, locus YLL026W, active compounds read low 1.01 | S. cerevisiae deletion strains, locus YLL041C, strain sdh2, active compounds read low 1.01 | S. cerevisiae deletion strains, locus YLR027C, strain aat2, active compounds read low 1.03 | S. cerevisiae deletion strains, locus YLR039C, strain RIC1, active compounds read low 1.08 | S. cerevisiae deletion strains, locus YLR058C, strain SHM2, active compounds read low 1.03 | S. cerevisiae deletion strains, locus YLR102C, strain apc9, active compounds read low 0.991 | S. cerevisiae deletion strains, locus YLR113W, strain HOG1, active compounds read low 1.04 | S. cerevisiae deletion strains, locus YLR221C, strain rsa3, active compounds read low 1.02 | S. cerevisiae deletion strains, locus YLR258W, strain gsy2, active compounds read low 1 | S. cerevisiae deletion strains, locus YLR262C, strain YPT6 (second series), active compounds read low 1.02 | S. cerevisiae deletion strains, locus YLR262C, strain YPT6, active compounds read low 1.06 | S. cerevisiae deletion strains, locus YLR268W, strain sec22, active compounds read low 1.02 | S. cerevisiae deletion strains, locus YLR320W, strain mms22, active compounds read low 1.02 | S. cerevisiae deletion strains, locus YLR342W, strain FKS1 (second series), active compounds read low 1.06 | S. cerevisiae deletion strains, locus YLR342W, strain FKS1, active compounds read low 1.01 | S. cerevisiae deletion strains, locus YLR357W, strain rsc2, active compounds read low 1.02 | S. cerevisiae deletion strains, locus YLR370C, strain arc18, active compounds read low 1.01 | S. cerevisiae deletion strains, locus YLR371W, strain rom2, active compounds read low 1 | S. cerevisiae deletion strains, locus YLR384C, strain iki3, active compounds read low 1.01 | S. cerevisiae deletion strains, locus YLR418C, strain cdc73, active compounds read low 0.992 | S. cerevisiae deletion strains, locus YML016C, strain PPZ1, active compounds read low 1.03 | S. cerevisiae deletion strains, locus YML032C, strain rad52, active compounds read low 1 | S. cerevisiae deletion strains, locus YML120C, strain ndi1, active compounds read low 1.01 | S. cerevisiae deletion strains, locus YML124C, strain tub3, active compounds read low 0.991 | S. cerevisiae deletion strains, locus YMR058W, strain fet3, active compounds read low 1.01 | S. cerevisiae deletion strains, locus YMR078C, strain ctf18, active compounds read low 0.98 | S. cerevisiae deletion strains, locus YMR125W, strain sto1, active compounds read low 1.01 | S. cerevisiae deletion strains, locus YMR129W, active compounds read low 1.01 | S. cerevisiae deletion strains, locus YMR205C, strain PFK2, active compounds read low 1.02 | S. cerevisiae deletion strains, locus YMR223W, strain ubp8, active compounds read low 1.01 | S. cerevisiae deletion strains, locus YMR231W, strain pep5, active compounds read low 0.995 | S. cerevisiae deletion strains, locus YMR307W, strain GAS1, active compounds read low 1.04 | S. cerevisiae deletion strains, locus YNL067W, strain RPL9B, active compounds read low 1.01 | S. cerevisiae deletion strains, locus YNL071W, strain lat1, active compounds read low 1.01 | S. cerevisiae deletion strains, locus YNL128W, strain TEP1, active compounds read low 1.03 | S. cerevisiae deletion strains, locus YNL183C, strain NPR1, active compounds read low 0.932 | S. cerevisiae deletion strains, locus YNL209W, strain ssb2, active compounds read low 1.03 | S. cerevisiae deletion strains, locus YNL233W, strain BNI4, active compounds read low 1.02 | S. cerevisiae deletion strains, locus YNL248C, strain rpa49, active compounds read low 1.01 | S. cerevisiae deletion strains, locus YNL250W, strain rad50, active compounds read low 0.992 | S. cerevisiae deletion strains, locus YNL271C, strain bni1, active compounds read low 0.984 | S. cerevisiae deletion strains, locus YNL298W, strain CLA4, active compounds read low 1.01 | S. cerevisiae deletion strains, locus YNL307C, strain MCK1, active compounds read low 0.993 | S. cerevisiae deletion strains, locus YNL322C, strain KRE1 (second series), active compounds read low 1.01 | S. cerevisiae deletion strains, locus YNL322C, strain KRE1, active compounds read low 1.02 | S. cerevisiae deletion strains, locus YNR049C, strain mso1, active compounds read low 1 | S. cerevisiae deletion strains, locus YNR052C, strain pop2, active compounds read low 0.969 | S. cerevisiae deletion strains, locus YOL006C, strain TOP1, active compounds read low 1.2 | S. cerevisiae deletion strains, locus YOL012C, strain htz1 1.12 | S. cerevisiae deletion strains, locus YOL147C, strain pex11, active compounds read low 1 | S. cerevisiae deletion strains, locus YOR001W, strain rrp6, active compounds read low 1.01 | S. cerevisiae deletion strains, locus YOR061W, strain CKA2, active compounds read low 1.04 | S. cerevisiae deletion strains, locus YOR069W, strain VPS5, active compounds read low 1.02 | S. cerevisiae deletion strains, locus YOR070C, strain gyp1, active compounds read low 1.02 | S. cerevisiae deletion strains, locus YOR080W, strain dia2, active compounds read low 1.01 | S. cerevisiae deletion strains, locus YOR083W, strain WHI5, active compounds read low 1.01 | S. cerevisiae deletion strains, locus YOR106W, strain vam3, active compounds read low 1.02 | S. cerevisiae deletion strains, locus YOR136W, strain idh2, active compounds read low 1 | S. cerevisiae deletion strains, locus YOR144C, strain elg1, active compounds read low 0.996 | S. cerevisiae deletion strains, locus YOR184W, strain ser1, active compounds read low 1.04 | S. cerevisiae deletion strains, locus YOR231W, strain MKK1, active compounds read low 0.978 | S. cerevisiae deletion strains, locus YOR265W, strain rbl2, active compounds read low 1 | S. cerevisiae deletion strains, locus YOR270C, strain vph1, active compounds read low 1.05 | S. cerevisiae deletion strains, locus YOR290C, strain snf2, active compounds read low 1.02 | S. cerevisiae deletion strains, locus YOR316C, strain cot1, active compounds read low 0.992 | S. cerevisiae deletion strains, locus YPL051W, strain arl3, active compounds read low 0.999 | S. cerevisiae deletion strains, locus YPL078C, strain atp4, active compounds read low 1.01 | S. cerevisiae deletion strains, locus YPL106C, strain sse1, active compounds read low 1 | S. cerevisiae deletion strains, locus YPL240C, strain hsp82, active compounds read low 1 | S. cerevisiae deletion strains, locus YPL256C, strain CLN2, active compounds read low 0.979 | S. cerevisiae deletion strains, locus YPR119W, strain clb2, active compounds read low 0.986 | S. cerevisiae deletion strains, locus YPR141C, strain kar3, active compounds read low 0.988 | S. cerevisiae deletion strains, locus YPR163C, strain tif3, active compounds read low 0.995 | S. cerevisiae deletion strains, locus YPR167C, strain met16, active compounds read low 0.997 | S. cerevisiae deletion strains, strain wtn01, active compounds read low 1.04 | S. cerevisiae strains, strain wild type, active compounds read low 1.04
